AC50 and activity, negative = inhibition data for 100 compounds are collected here from PubChem BioAssay AID1851 (National Center for Advancing Translational Sciences (NCATS), 2009).

The whole screen tested about 16,000 compounds, of which about 5,100 (32%) were called active. Inconclusive results (about 25%) are left out. Some of the results follow. Values without a mark were called inactive. Calls follow the shape of the dose curve; as a rule, active = well fitted curve in the direction sought with a large enough effect; inconclusive = small, poorly fitted or top-dose-only effect, or effect the other way; inactive = no such curve, though single readings can be large or run the other way. Peptide text beside a SMILES is read from it.
% is scaled to controls: 0 for no effect and ±100 for the full control effect.

For the experiment, the target named is Cytochrome P450 3A4 (Homo sapiens) (UniProt P08684). Description: Cytochrome panel assay with activity outcomes. The following applies: recombinant CYP, pro-luciferin dealkylation, luminescence, p450-cyp3a4; series mostly up to 57.1 µM.
Sequence of Cytochrome P450 3A4 (Homo sapiens) (P08684 whole entry, looked up): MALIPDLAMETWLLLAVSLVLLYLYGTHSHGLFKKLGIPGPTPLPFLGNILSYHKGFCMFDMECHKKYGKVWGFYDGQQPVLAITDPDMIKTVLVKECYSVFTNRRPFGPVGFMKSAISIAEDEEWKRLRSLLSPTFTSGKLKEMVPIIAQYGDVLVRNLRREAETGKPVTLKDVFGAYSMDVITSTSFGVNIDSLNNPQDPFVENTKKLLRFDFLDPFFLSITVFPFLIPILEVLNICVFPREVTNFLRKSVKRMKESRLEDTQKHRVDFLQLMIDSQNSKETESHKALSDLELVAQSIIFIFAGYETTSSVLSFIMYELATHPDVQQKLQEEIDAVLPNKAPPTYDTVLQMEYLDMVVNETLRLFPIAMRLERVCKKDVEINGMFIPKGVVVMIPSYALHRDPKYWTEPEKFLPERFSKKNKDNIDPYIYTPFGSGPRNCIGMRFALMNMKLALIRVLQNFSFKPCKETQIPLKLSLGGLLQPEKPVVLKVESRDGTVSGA
Take `COC(=O)c1cc(Br)c(=O)n(CCc2ccc(O)cc2)c1`: the AC50 was 15.8 µM (active). On the same count and under the same terms, the entry for `COCCNc1ccnc(-c2ccccc2CN(C)C)n1` is “inactive”. On the same count and under the same terms, under `O=C(CSc1nnc(CNc2ccc(F)cc2)o1)OC1CCCCC1` stands 28.2 µM (active).

Regarding `CCC[C@@H]1C[C@@]1(CCC)C(NC(=O)c1cccs1)c1ccc(Cl)cc1` (stereo not given in full), the half-maximal activity concentration (AC50) was 6.31 µM (active).

Regarding `COc1cccc(Cn2c(=O)c(-c3ccc(F)cc3)nc3cnc(N4CCNCC4)nc32)c1`, the AC50 was 15.8 µM (active). Same read-out and setting: under `CC(=O)[C@H]1CC[C@@H]2[C@H]3CC=C4C[C@@H](O)CC[C@]4(C)[C@H]3CC[C@]12C` stands “inactive”.

Regarding `C[N+]1(C)CCO[C@](O)(c2ccccc2)C1`, the activity, negative = inhibition was -8.04% [at 11.4 µM]. As for `CN(C)CCO[C@](C)(c1ccccc1)c1ccccn1`, the AC50 entry was “inactive”. Still for that read-out and setting: under `Cn1cccc1C(=O)N1CCC[C@@]2(CCN(c3cccc(-c4ccccc4)c3)C2)C1` stands 7.94 µM (active); under `[N-]=[N+]=Nc1ccc(C(=O)CSC[C@@H](NC(=O)CC[C@@H](N)C(=O)O)C(=O)NCC(=O)O)cc1`, “inactive”.

For the compound `Cc1cc2c(nc1C)CCCCN2C[C@H](O)CN1CCCc2nc(-c3ccc(Br)cc3)ccc21`, the activity, negative = inhibition is -29.7% [at 11.4 µM].

As to `CCOC(=O)C1CCN(C(=O)c2ccccc2NC(C)=O)CC1`, the AC50 result is “inactive”. The same measure, in the same setting: under `CCc1cc(C(=O)OC)c(NC(=O)CCCC(=O)O)s1` stands “inactive”; under `O=C(c1cc(-c2ccco2)on1)N1CCOCC1`, “inactive”. On the same count and under the same terms, the entry for `CC[C@]1(C)CC(=O)NC1=O` is “inactive”; for `NCc1ccccc1CC(=O)N[C@@H]1C(=O)N2C(C(=O)O)=C(CSc3nnnn3CC(=O)O)CS[C@@H]12` it is “inactive”; for `Cc1cc2nc(SCCOC(=O)Nc3ccc(Cl)cc3)nc(C)c2cc1C` it is “inactive”. Same read-out and setting: under `COc1ccccc1-c1nc(N(C)Cc2ccco2)c2ccccc2n1` stands 7.94 µM (active); under `Nc1ccccc1C(=O)/C=C\c1ccc2c(c1)OCO2`, 3.16 µM (active); under `c1ccc(CN2c3ccccc3-c3nc4ccccc4n3C2c2ccccn2)cc1` (stereo not given), 3.16 µM (active). For the compound `COc1cccc(/C=N/Nc2nc(N3CCCC3)nc(N3CCCC3)n2)c1O`, the concentration at half-maximal activity (AC50) is 10 µM (active).

`FC(F)(F)c1ccccc1-c1cncnc1Nc1ccccc1`: the half-maximal activity concentration (AC50) was 0.501 µM (active). The same measure, in the same setting: under `CCCCOc1cc(C(=O)NCCN(CC)CC)c2ccccc2n1` stands “inactive”; under `Cc1cc(NC(=O)CCCC(=O)OCC(F)(F)C(F)F)cc(C)c1C(=O)O`, “inactive”; under `Cc1noc(C)c1C(=O)N1CCC[C@@]2(CCN(Cc3ccccc3)C2)C1`, 12.6 µM (active). On the same count and under the same terms, under `COc1ccc(CCC(C)Nc2cccc(F)c2)cc1` (stereo not given) stands “inactive”. As to `Cc1c(Cl)cccc1NC(=O)CCC(=O)NNC(=O)c1ccco1`, the activity, negative = inhibition is 1.8% [at 2.29 µM].

Take `O=c1c([N+](=O)[O-])cc(C(F)(F)F)cn1Cc1c(Cl)cccc1Cl`: the AC50 was 14.1 µM (active). As for `CC(=O)N[C@@H](CC(=O)O)C(=O)N[C@@H](CCC(=O)O)C(=O)O` (Ac-Asp-Glu-OH), the AC50 result is “inactive”. The same measure, in the same setting: under `COc1ccc(CNc2ccnc(-c3ccccc3CN(C)C)n2)c(OC)c1` stands 5.01 µM (active); under `Cc1nnsc1SC(C)C(=O)O` (stereo not given), “inactive”. On the same count and under the same terms, the figure for `CCCC[C@@H]1C[C@H]1C(NC(=O)c1ccco1)c1ccc(-c2ccccc2)cc1` (stereo not given in full) is 15.8 µM (active); for `COCC1C2CC[C@H]3C(OCc4ccc(F)cc4C(F)(F)F)OC[C@]4(C)[C@H]3C2=C(CN4C(=O)OC(C)(C)C)[C@H](C)C1COC` (stereo not given in full) it is 15.8 µM (active); for `CN(C)C(=O)c1ccc(-c2nc(N(C)Cc3ccco3)c3ccccc3n2)cc1` it is “inactive”. On to `Cc1cccc(NC(=O)Cn2c(=O)n3nc(CCn4nc(C)cc4C)nc3c3ccccc32)c1`, for which the AC50 is 5.01 µM (active). Regarding `CS(=O)(=O)N1CCN(c2ccccc2NC(=O)c2ccc(Br)o2)CC1`, the AC50 was 15.8 µM (active). Same read-out and setting: the entry for `O=C(c1ccccc1)c1nn(-c2ccccc2)c(=O)cc1C(F)(F)F` is “inactive”; for `O=C(c1cnccn1)N1CCC[C@@]2(CCN(c3ccccc3)C2)C1` it is 7.94 µM (active); for `COCCN=C1Sc2nc3c(C)cccc3cc2CN1Cc1ccco1` it is 14.1 µM (active).

For `Cc1c(C)c2c(c(C)c1O)CC[C@@](C)(CCC[C@@H](C)CCC[C@@H](C)CCCC(C)C)O2`, the activity, negative = inhibition is 11.9% [at 25.6 µM]. Consider `c1ccc([P+](CC[P+](c2ccccc2)(c2ccccc2)c2ccccc2)(c2ccccc2)c2ccccc2)cc1`, for which the activity, negative = inhibition was 1.54% [at 11.4 µM].

As for `CCCCOc1ccc(C(=O)N/C(=C\c2ccc(OC)cc2)C(=O)OCc2ccco2)cc1`, the AC50 is 3.98 µM (active).

Consider `CCOC(=O)c1[nH]c(C)c(C(=O)OCC(=O)N2c3ccccc3CC2C)c1C` (stereo not given), for which the activity, negative = inhibition was -26.3% [at 2.29 µM].

Take `CCCCC#Cc1nc(NC)c2ncn([C@@H]3O[C@@H](CO)[C@H](O)[C@H]3O)c2n1`: the AC50 entry was “inactive”.

Regarding `O=C(c1ccccc1)c1ccc2nc(-c3ccc(NC(=O)c4ccccc4F)cc3)[nH]c2c1`, the AC50 entry was “inactive”. Same read-out and setting: under `COc1ccc(CNc2ncnc3ccc(-c4ccccc4C#N)cc23)c(OC)c1` stands 1 µM (active); under `Cc1c(C(=O)O)oc2ccc(S(=O)(=O)NCc3ccc4c(c3)OCO4)cc12`, 15.8 µM (active). Turning to `CCCOc1ccccc1C1CC(=O)NC(C)=C1C(=O)OCC(C)C` (stereo not given), the AC50 was 28.2 µM (active). As for `C[N+](C)(C)CCCCCCCCCC[N+](C)(C)C`, the activity, negative = inhibition was 11.2% [at 25.6 µM]. For `N#CC(C#N)=CNCCN1CCN(C=C(C#N)C#N)CC1`, the activity, negative = inhibition is -20.1% [at 11.4 µM].

Take `O=C(c1ccco1)N1CCC2(CC1)CN(Cc1cc(C(F)(F)F)cc(C(F)(F)F)c1)C2`: the AC50 result was “inactive”. Still for that read-out and setting: the figure for `CC(C)CO[C@H](c1ccc2c(c1)OCO2)[C@H](C)Br` is 3.16 µM (active). As for `C[C@](N)(C(=O)O)c1ccc(-c2nn[nH]n2)cc1`, the AC50 entry was “inactive”. For the compound `Cc1nnsc1SCC(=O)O`, the AC50 entry was “inactive”. On the same count and under the same terms, the entry for `O=C(c1cc(C(F)(F)F)cc(C(F)(F)F)c1)N1CCC2(CC1)CN(Cc1ccccc1)C2` is “inactive”; for `COc1ccc(C2C(C(=O)N3CCN(C)CC3)c3ccccc3C(=O)N2C2CCCCC2)cc1` (stereo not given) it is 5.01 µM (active). On to `Cc1cc(C(=O)CSc2nnc(N)s2)c(C)n1CCc1ccc(F)cc1`, for which the AC50 was 0.316 µM (active). Turning to `CC(C)Cn1c(SCC(=O)c2c(N)n(C)c(=O)n(C)c2=O)nc2ccccc21`, the AC50 is 2.51 µM (active). Same read-out and setting: the entry for `CCOc1ccc(C(F)(F)F)cc1NC(C)=O` is “inactive”. With `COc1cccc(OC)c1/C(O)=C(\C#N)c1nc2ccccc2[nH]1`, the AC50 is 2 µM (active). Still for that read-out and setting: under `COc1ccccc1CC(=O)Nc1cc2oc3ccccc3c2cc1OC` stands 7.08 µM (active).

In the case of `O=C(O)C1(C(=O)O)CCN(S(=O)(=O)c2ccccc2)CC1`, the activity, negative = inhibition was -12.3% [at 11.4 µM]. Still for that read-out and setting: the figure for `O=C(O)[C@@H](O)[C@@H](O)[C@@H](O)[C@@H](O)c1nc2ccccc2s1` is -23.6% [at 11.4 µM]. For the compound `C[N+](C)(C)CCCSc1nc2ccccc2[nH]1`, the activity, negative = inhibition is 4.86% [at 11.4 µM].

Regarding `CCC(Sc1nc(=O)cc(N)n1CCc1ccccc1)C(=O)Nc1ccccc1C#N` (stereo not given), the AC50 is 0.1 µM (active).

For `COC(=O)[C@@]1(Cc2ccc(F)cc2)[C@H]2c3cc(C(=O)N4CCCC4)n(Cc4ccccn4)c3C[C@H]2CN1C(=O)c1ccccc1`, the AC50 is 1 µM (active). Still for that read-out and setting: under `Cc1cc(CNC(=O)[C@@H]2C[C@H]2[C@@H](NP(=O)(c2ccccc2)c2ccccc2)c2ccccc2)nn1C` stands 0.398 µM (active). The same measure, in the same setting: the figure for `C=C(CC1([C@@H](NP(=O)(c2ccccc2)c2ccccc2)[C@H]2C[C@@H]2CCCC)CC1)c1ccccc1` is 1.58 µM (active). Still for that read-out and setting: the figure for `COc1ccc(/C=C/C(=O)NCc2cn(C)nc2C)cc1COc1ccc(Br)cc1` is 3.16 µM (active); for `N#Cc1ccccc1NC(=O)Nc1cccs1` it is “inactive”. As to `Cc1ccc(S(=O)(=O)CCC(=O)Nc2nc3c(s2)CCCC3)cc1`, the AC50 is 8.91 µM (active). On the same count and under the same terms, the entry for `CC(=O)c1c(C(C)=O)c(C)n(NC(=O)c2ccncc2)c1C` is “inactive”. On the same count and under the same terms, under `Cc1cc(=O)n2c3ccccc3n(CC(O)CN3CCCCC3)c2c1C#N` (stereo not given) stands “inactive”; under `OC(COCC1COc2ccccc2O1)CN1CCN(c2ccccc2F)CC1` (stereo not given), “inactive”; under `CCC(Sc1nc2n[nH]c(C)c2c(=N)n1-c1cccc(Cl)c1)C(=O)NCCOC` (stereo not given), 2.82 µM (active). Consider `COc1ccc(OC)c2[nH]c(=O)c(CCNC(=O)c3ccc(S(=O)(=O)N(C)C)cc3)cc12`, for which the AC50 result was “inactive”.

Consider `CC1CCC(C(=O)O)([C@H](Br)C(=O)O)CC1` (stereo not given in full), for which the activity, negative = inhibition is -2.61% [at 11.4 µM]. In the case of `O=C(c1ccco1)N1CCC2(CC1)CCN(c1ccccc1)CC2`, the AC50 entry was “inactive”. Same read-out and setting: the figure for `O=C(Nc1nccs1)C1Cc2ccccc2CN1S(=O)(=O)c1ccc(F)cc1` (stereo not given) is 3.16 µM (active); for `Clc1ccccc1-c1ccc2ncnc(NC3CCNCC3)c2c1` it is “inactive”. As to `CC(C)[C@@H]1NC(=O)[C@H](CCCCN)NC(=O)[C@H](Cc2c[nH]c3ccccc23)NC(=O)[C@H](Cc2ccc(O)cc2)NC(=O)[C@H](C)N(C)C(=O)[C@H](Cc2ccccc2)NC1=O`, the AC50 is 3.98 µM (active). The same measure, in the same setting: the entry for `Clc1ccccc1-c1cc(NCCN2CCOCC2)ncn1` is “inactive”. The same measure, in the same setting: the entry for `CSc1nc2c(c(C(F)(F)F)n1)CC(C)CC2` (stereo not given) is “inactive”. On the same count and under the same terms, under `CSc1ccc(S(=O)(=O)Nc2ccc3c4c(cccc24)CC3)cc1` stands 5.01 µM (active). As to `CS(=O)(=O)Nc1cccc(-c2cncnc2-n2ccnc2)c1`, the AC50 is 7.94 µM (active). For `COCCNC(=O)CCn1nc(-c2ccc(Cl)cc2)ccc1=O`, the AC50 entry was “inactive”. With `COc1ccc(C(=O)N2CCC[C@@]3(CCN(CC(C)C)C3)C2)cc1`, the AC50 is 7.94 µM (active). For `CCN(CC)C(=O)CSc1nc2ccc(NC(=O)CSc3nnc(COc4ccccc4C)n3C)cc2s1`, the activity, negative = inhibition is -17.9% [at 2.29 µM]. Regarding `c1ccc(CNc2ncncc2-c2ccc3c(c2)OCO3)cc1`, the AC50 was 0.501 µM (active). Same read-out and setting: under `CCc1ccc(N/C(SCc2ccccc2C)=C(/C#N)C(=O)NCc2ccco2)cc1` stands 6.31 µM (active). In the case of `O=S(=O)(c1ccccc1)N1CN2CN(C1)CN(S(=O)(=O)c1ccccc1)C2`, the activity, negative = inhibition is -1.65% [at 11.4 µM]. Regarding `CCOc1ccc(NC(=O)CSc2nc(C)c3c(c2C#N)CCCC3)cc1`, the AC50 was 12.6 µM (active). As to `Cc1ccc(C2CC(C(F)(F)F)n3nc(C(=O)NCCN4CCOCC4)cc3N2)cc1` (stereo not given), the AC50 was 7.94 µM (active). As to `C[n+]1ccc(/C=C/c2ccc(Br)cc2)cc1`, the AC50 result was “inactive”. On the same count and under the same terms, the figure for `CCn1c(=O)cc(OCC(=O)Nc2cccnc2)c2ccccc21` is 7.08 µM (active). Turning to `O=S(=O)(O)[C@@H](CO)c1ccccc1` (tested in a mixture with another compound), the activity, negative = inhibition is -1.16% [at 11.4 µM]. On to `Cc1ccc(C)c(/C(=N\N=C(N)N)C2CC2)c1`, for which the activity, negative = inhibition was -27% [at 11.4 µM]. As for `Cc1sc2ccccc2[n+]1CCC(=O)O`, the activity, negative = inhibition was -6.82% [at 11.4 µM].

Turning to `Cn1c(=O)n2n(c1=O)[C@H]1[C@H](O)[C@H]3O[C@@H]3/C(=N/OC[C@@H](O)COCc3ccco3)[C@@H]1CC2`, the activity, negative = inhibition was -23.8% [at 11.4 µM]. As to `Cc1c(N(C)C)c(=O)n(-c2ccccc2)n1C`, the activity, negative = inhibition is -12.7% [at 25.6 µM].
